The results in this text go back to PubChem BioAssay AID1508615 (Milbrandt Lab, Department of Genetics, Washington …, 2020).

In all, about 1,600 compounds went through this assay and about 20 (1%) were called active. The sample holds actives, similar compounds and a random draw of the others, so the mix is not that of the screen.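 The calls were made as follows: active = ratio of uncleaved NAD to its breakdown product ADP-ribose above 4, meaning the enzyme was inhibited; inactive = the rest.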

The target in the assay is NAD(+) hydrolase SARM1 (Homo sapiens) (UniProt Q6SZW1). Kind of assay: inhibition of SAM-TIR NAD hydrolysis to ADPR – cell lysate, HPLC readout, primary screen (AID 1508615).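 Also: substrate NAD at 5 µM with 60 min at 37 °C.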 Particulars: HEK293T SAM-TIR lysate, NAD/ADPR ratio by HPLC; at 5 µM; stronger effect = higher value.
Chain of NAD(+) hydrolase SARM1 (Homo sapiens) (Q6SZW1 whole entry, looked up): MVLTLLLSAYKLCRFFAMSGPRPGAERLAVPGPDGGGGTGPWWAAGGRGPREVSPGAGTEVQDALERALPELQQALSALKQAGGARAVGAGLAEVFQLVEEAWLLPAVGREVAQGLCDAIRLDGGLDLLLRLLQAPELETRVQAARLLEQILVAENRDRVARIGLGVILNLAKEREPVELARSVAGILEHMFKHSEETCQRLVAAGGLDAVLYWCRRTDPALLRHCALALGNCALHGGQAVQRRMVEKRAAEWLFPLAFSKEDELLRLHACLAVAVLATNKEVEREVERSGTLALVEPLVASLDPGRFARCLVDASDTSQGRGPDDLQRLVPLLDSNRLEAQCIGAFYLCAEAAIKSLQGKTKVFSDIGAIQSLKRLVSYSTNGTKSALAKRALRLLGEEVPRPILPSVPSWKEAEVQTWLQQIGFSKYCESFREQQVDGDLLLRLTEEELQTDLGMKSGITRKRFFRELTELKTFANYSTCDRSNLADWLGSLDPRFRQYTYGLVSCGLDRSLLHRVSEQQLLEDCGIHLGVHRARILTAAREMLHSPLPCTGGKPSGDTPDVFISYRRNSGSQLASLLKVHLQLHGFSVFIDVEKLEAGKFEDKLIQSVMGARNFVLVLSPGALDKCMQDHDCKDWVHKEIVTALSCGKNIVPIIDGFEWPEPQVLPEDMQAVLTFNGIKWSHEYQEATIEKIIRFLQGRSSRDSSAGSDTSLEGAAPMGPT
With `CCN(CC)c1ccc(C=C2C(=O)NC(=S)NC2=O)cc1`, the NAD/ADPR ratio is 5.3 (active). The figure for `COc1cc(C=C2C(=O)NC(=O)NC2=O)ccc1O` is 3 (inactive); for `O=C1NC(=O)C(=Cc2ccc3ccccc3c2)C(=O)N1` it is 3 (inactive); for `COC12C(COC(N)=O)C3=C(C(=O)C(C)=C(N)C3=O)N1CC1C2N1C` (stereo not given) it is 3 (inactive).

In the case of `O=C1CCC2(O)[C@@H]3Cc4ccc(O)c5c4[C@]2(CCN3Cc2ccoc2)C1O5` (stereo not given in full), the NAD/ADPR ratio is 3 (inactive). In the case of `CC1=CC(O)C(O)C2(C)C1CC1OC(=O)C(O)C3C(C)C(O)C4(O)OCC13C42` (stereo not given), the NAD/ADPR ratio is 3 (inactive). On to `COC(=O)c1nc(-c2ccc3c(n2)C(=O)C(N)=C(OC)C3=O)c(N)c(-c2ccc(OC)c(OC)c2O)c1C`, for which the NAD/ADPR ratio was 3 (inactive).

On to `CC1=C(O)C(=O)C=C2C1=CC=C1[C@@]2(C)CC[C@@]2(C)[C@@H]3C[C@](C)(C(=O)O)CC[C@]3(C)CC[C@]12C`, for which the NAD/ADPR ratio was 12.8 (active). The figure for `NC(=O)c1ccc(C(=O)Nc2ccc([As](=O)(O)O)cc2)cc1` is 3 (inactive); for `N#CC12CNCC1CN=N2` (stereo not given) it is 3 (inactive).
